This is a sample that favours compounds with a hit; in the whole collection about 21% have one here.
NS1 function inh = influenza NS1 inhibition. Potency, µM (series often up to 46.1 µM). 270,000 compounds, 0.4% hits. AID 2326; calls by dose curve; further: actives are rising curves; nearly all actives have a fitted effect of over 50% in size
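Compounds were scored for reversing the slow growth caused by influenza A NS1 in S. cerevisiae, measured by optical density at 600 nm. Assay medium contained 2% galactose at pH 6.0; NS1-free yeast of the same strain were the positive control.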
CHX counter = affects cycloheximide protein synthesis inhibition readout, counter-screen; cell reporter, cycloheximide protein synthesis inhibition counterscreen; max response, %; 300,000 compounds, 12% hits; in the data active means max response mostly above about 13%, no sharp cut-off; inactive means mostly below about 14%; further: read at 38.3 µM for the half of the compounds with a filed dose
Shiga inhibitor = blocks Shiga toxin action in Vero cells; Vero cells, Shiga toxin protein synthesis inhibition reporter; inhibition, % at 38.7 µM; AID 2315; 290,000 compounds, 9.2% hits; in the data active means inhibition mostly above about 28%, no sharp cut-off; inactive means mostly below about 43%
Pf growth 48h = P. falciparum growth inhibition at 48 hours (one generation). 310,000 compounds, 5.9% hits. Potency, µM (top dose mostly 28.7 µM), hits mostly inhibitors. P. falciparum luciferase growth in erythrocytes, 48 h
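Read-out is firefly luciferase luminescence from an integrated reporter in P. falciparum, so falling signal marks reduced parasite growth. Infected erythrocytes were at 2% hematocrit and 0.1% parasitemia (final) in Albumax-supplemented RPMI 1640.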
SARS PLP yeast = SARS-CoV PLP inhibition in yeast; S. cerevisiae expressing SARS-CoV PLpro, growth rescue; Potency, µM (top dose mostly 32.9 µM), usual class: activators; 330,000 compounds, 0.19% hits; AID 485353; calls by dose curve; further: nearly all actives have a fitted effect of over 55% in size
Pf growth 96h = P. falciparum growth inhibition at 96 hour, primary screen for plastid delayed-death inhibitors. AID 504834. P. falciparum luciferase reporter growth, 96 h. 320,000 compounds, 6.9% hits. Potency, µM (highest dose often 28.7 µM), hits mostly inhibitors
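Compounds incubated with erythrocytes infected by luciferase-expressing P. falciparum (2% hematocrit, 0.05% parasitemia final) for 96 hours, 37 C in 5% CO2. Growth inhibition scored as decreased luciferase luminescence.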
Hits are given with their value; – = inactive; ? = inconclusive; · = no result shown; [ ] = remark or other dose. Unless noted, the call rests on the fitted dose curve; in most records, active means well fitted inhibition curve with a large enough effect; inconclusive means small, poorly fitted or top-dose-only effect, or another doubt; inactive means no such curve, though single readings can be large or run the other way.

SMILES	NS1 function inh	CHX counter	Shiga inhibitor	Pf growth 48h	SARS PLP yeast	Pf growth 96h
CCN(CC)c1ccc(-c2n[nH]c(=S)n2-c2ccccc2)cc1	–	–	–	–	–	?
CC(C)C[C@H](NC(=O)c1[nH]cnc1C(=O)N[C@@H](C)c1ccccc1)C(=O)OCc1ccccc1	–	–	–	8.28µM	–	5.86µM
COc1ccc(CN2CCNC(=O)C2CC(=O)NCc2cc(C)n(C)n2)c(F)c1 (stereo unspecified)	–	–	–	–	?	?
Cc1cccc(N2CCN(C3=NC(=O)/C(=C\c4cn[nH]c4-c4ccccc4)S3)CC2)c1	–	–	–	5.22µM	–	11.7µM
Cc1cc(C)n2nc(SCC(=O)NC(=O)c3ccccc3Cl)nc2n1	·	·	·	–	–	–
CCOC(=O)c1cnc2ccccc2c1Nc1ccc2c(c1)OCCO2	–	109.6	154.4	4.15µM	–	–
COc1ccc(-c2nn(-c3ccccc3)cc2CO)cc1	–	61	164	–	–	–
Cn1c(=O)c2c(nc(N3CCCCCC3)n2CC(O)COc2ccccc2)n(C)c1=O (stereo unspecified)	–	–	–	?	–	–
CCCCCC(=O)N[C@@H](c1ccccc1)[C@@H](O)C(=O)O[C@H]1C[C@@]2(O)[C@@H](OC(=O)c3ccccc3)C3[C@](C)(C(=O)[C@H](O)C(=C1C)C2(C)C)[C@@H](OC1OCC(O)C(O)C1O)C[C@H]1OC[C@@]31OC(C)=O (stereo partly specified)	–	–	–	?	–	0.17µM
OCC1=C[C@@H](O)[C@@H]2C=CO[C@@H](OC3O[C@H](CO)[C@@H](O)[C@H](O)[C@H]3O)[C@H]12 (stereo partly specified)	·	–	–	·	·	·
CCn1ncc(/C=N/NC(=O)c2cc(Cl)ccc2OC)c1C	–	–	–	–	–	–
NC(=O)C1CC(=O)N(CCc2ccc(F)cc2)C1 (stereo unspecified)	–	–	–	–	–	–
Cc1cc(C(=O)CSc2n[nH]c(N)n2)c(C)n1-c1ccccc1	–	36.5	49.8	–	–	·
CCC(C)[C@H](NC(=O)N1CC(=O)Nc2ccccc21)C(=O)N[C@H](C(=O)O)c1ccccc1 (stereo partly specified)	–	–	–	–	–	–
Cc1ccccc1-c1noc(-c2ccc(O)cc2)n1	–	52.3	64.5	–	–	–
CCOc1ccc(NC(=O)Nc2cnccn2)cc1	·	15.6	–	–	–	–
O=C(Cc1ccc([N+](=O)[O-])cc1)Nc1ccc(O)cc1C(=O)O	–	–	–	–	–	5.22µM
O=C(N/N=C/c1cc(Br)c(O)c(Br)c1O)c1ccc2c(c1)OCCO2	–	28.8	73.0	?	?	–
O=C(CCCC[C@@H]1SC[C@H]2NC(=O)N[C@H]12)Nc1ccc(C(=O)O)cc1	·	–	–	·	·	·
O=C(c1ccc(CNS(=O)(=O)c2ccc(Br)cc2)cc1)N1CCCC1	·	–	–	–	–	–
CC(C)n1c(/C=C/c2ccccc2)nc2ccccc21	–	29.9	78.9	–	–	–
CCN(CC)CCCNC(=O)c1cc2c(-c3cccc(OC)c3)nn(C)c2s1	–	–	–	8.3µM	–	–
Cc1ccsc1/C=C1/C(=O)NN(c2ccccc2)C1=O	·	40	82	–	–	–
CCc1ccccc1NC(=O)C(CC)Sc1nc2cc3c(cc2c(=O)n1Cc1ccco1)OCO3 (stereo unspecified)	–	–	–	–	–	–
CC(C)CNC(=O)c1cccc(NC(=O)CCc2ccccc2)c1	–	–	–	–	–	–
SMILES	NS1 function inh	CHX counter	Shiga inhibitor	Pf growth 48h	SARS PLP yeast	Pf growth 96h
CCOc1ccc(N2C(N)=NC(N)=NC2(C)C)cc1	–	–	–	0.13µM	–	–
COc1cc(NC(=O)C2CCCN2S(=O)(=O)c2ccc3c(c2)CC(C)N3C(C)=O)cc(OC)c1 (stereo unspecified)	–	–	–	–	–	?
Cc1noc(C)c1CSc1ccccc1C(=O)O	–	–	–	–	–	–
COc1ccc(S(=O)(=O)N2CCOC2CNC(=O)C(=O)NCCN2CCOCC2)cc1 (stereo unspecified)	–	–	–	–	–	–
Cc1cc(C)n(-c2nc(NCC(C)O)c3c4c(sc3n2)COC(C)(C)C4)n1 (stereo unspecified)	–	–	–	?	–	?
CCOc1ccccc1C(=O)NCC(=O)N1CCN(Cc2ccc3c(c2)OCO3)CC1	·	·	·	?	–	?
COC(=O)Cn1c(=NC(=O)c2cccc(OC)c2)sc2cc(OC)ccc21	–	–	–	–	–	?
CCOc1cc(N2CCOCC2)c(OCC)cc1NC(=O)c1ccc(OC(C)C)cc1	–	–	–	–	–	?
C=CCOC(=O)c1sc(NC(=O)c2ccc(OC)cc2)nc1C	–	15.7	–	–	–	–
Cc1cc(NC(=O)c2cc(-c3ccccc3Cl)nc3ccccc23)no1	–	–	–	13µM	–	?
CCOc1ccc(/C=N/Nc2ccccn2)cc1OC	·	39	110	–	–	–
COc1ccc(NC(=O)c2ccco2)c([N+](=O)[O-])c1	–	20.1	34.7	–	–	–
CC(C)C(=O)Nc1cccc(C(=O)Nc2ccc(S(=O)(=O)N3CCOCC3)cc2)c1	–	–	–	–	–	10µM
Cc1cccc(NC(=S)NC2CCCCC2)n1	–	–	–	5.2µM	–	–
COc1ccc(-c2nc(SCC(=O)Nc3cccc(S(N)(=O)=O)c3)n[nH]2)cc1	·	·	·	–	–	–
O=C(C1=C(O)C(=O)N(CCN2CCOCC2)C1c1ccc([N+](=O)[O-])cc1)c1cccs1 (stereo unspecified)	–	–	–	–	–	–
CCc1ccccc1NC(=O)CSc1nnc(Cn2cnc3ccccc32)o1	–	–	–	–	–	–
O=C(Nc1cccc(S(=O)(=O)NC2=NCCCCC2)c1)c1cc(-c2ccncc2)nc2ccccc12	·	–	–	?	–	11.7µM
Cn1cccc1CC(=O)N/N=C/c1ccc(Cl)c([N+](=O)[O-])c1	–	–	–	?	–	–
CCN(CC)C(=O)C(=O)c1cccn1-c1cccc(OC)c1C#N	–	–	–	–	–	–
Cc1onc(-c2ccccc2Cl)c1C(=O)Nc1nnc(-c2ccc(F)cc2)s1	?	–	–	–	–	–
CCN(CC)CCNC(=O)c1cn(CC)c2ccc(S(=O)(=O)N3CCc4ccccc4C3)cc2c1=O	–	–	–	?	–	1µM
CCOC(=O)c1cc(-c2ccco2)nn1-c1ccc(C)cc1	–	–	–	–	–	–
Cc1sc2ncnc(N(C)Cc3ccco3)c2c1C	–	–	–	·	?	–
COCCNC(=O)/C(C#N)=C/c1c(N2CCN(C)CC2)nc2ccccn2c1=O	–	–	–	–	–	–
SMILES	NS1 function inh	CHX counter	Shiga inhibitor	Pf growth 48h	SARS PLP yeast	Pf growth 96h
C=CCN(c1ccccc1)S(=O)(=O)c1cccc(C(=O)NC2CCN(Cc3ccccc3)CC2)c1	·	·	·	10µM	–	12µM
COc1ccc(Cn2c(-c3ccc(Br)cc3)c[n+]3ccccc23)cc1	–	56.6	48.6	0.657µM	–	0.131µM
CN(Cc1ccccc1C#N)S(=O)(=O)c1cccs1	–	–	–	–	–	–
CCCCCCCCCCCCCCCCOP(=O)([O-])OCC[N+](C)(C)C	·	·	·	?	·	7.6µM
Cc1ccc(-n2nc(C)c(/C=N/NC(=O)c3cccnc3)c2Cl)cc1	–	–	–	?	–	–
COc1cccc(/C=N/N2CCN(C3c4ccccc4-c4ccccc43)CC2)c1O	–	–	–	13µM	–	?
COc1ccc(CCNc2oc(COc3ccccc3F)nc2C#N)cc1	–	15.5	–	–	–	?
